Hits are enriched below; roughly 4.7% of the tested compounds scored in any of these assays.
D1 ag – human D1 receptor agonism; P21728; HEK293 T-REx D1 cells, calcium flux, agonist mode; activation, % at 2 µM; 360,000 tested, 1% active; AID 504660; further: 0% is about no effect
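Inducible HEK293 T-REx D1 cells, force-coupled to calcium signalling, were plated at 4000 cells/well with tetracycline and held overnight at 30 C. After no-wash calcium dye loading, compound-evoked calcium rise over 180 s flagged agonists.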
TRHR enhancer – allosteric enhancers of human TRH receptor; P34981; TRHR cells, fluo-8 calcium fluorescence, EC20 TRH enhancement; enhancement, % at 2 µM; 360,000 tested, 0.66% active; in the data active means enhancement above about 30%; further: 0% is about no effect
Target sequence (P34981 whole entry, looked up): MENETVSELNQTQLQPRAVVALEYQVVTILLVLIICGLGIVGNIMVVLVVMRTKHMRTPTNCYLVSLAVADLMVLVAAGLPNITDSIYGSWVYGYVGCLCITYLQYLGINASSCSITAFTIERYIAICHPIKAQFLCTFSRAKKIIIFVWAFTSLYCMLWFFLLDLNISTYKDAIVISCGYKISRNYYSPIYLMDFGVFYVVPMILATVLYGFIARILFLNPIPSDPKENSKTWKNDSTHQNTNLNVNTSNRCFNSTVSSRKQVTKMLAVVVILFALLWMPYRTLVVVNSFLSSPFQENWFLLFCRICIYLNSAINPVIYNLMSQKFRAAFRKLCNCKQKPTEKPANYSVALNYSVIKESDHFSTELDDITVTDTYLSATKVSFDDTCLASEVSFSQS
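TRHR-expressing cells loaded with fluo-8 calcium dye were read kinetically (ex 480/em 530) during compound addition, then stimulated with an EC20 of TRH (10 nM final). Enhancement of the Gq-mediated intracellular calcium response was scored.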
D1 antag – blocks dopamine activation of the human D1 receptor | HEK293 TREx D1 cells, calcium flux, dopamine EC80; active compounds read low | AID 504652 | activity change, negative = inhibition, % at 10 µM | 360,000 tested, 3.2% active | P21728; in the data active means activity change below about -30%; further: on the % scale 0 is the no-effect control and ±100 the full control effect
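Allosteric or orthosteric antagonism assessed as attenuation of the calcium response to EC80 dopamine, added 180 s after compound, in induced HEK293 Trex D1 cells loaded with no-wash calcium dye.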
TRHR ag – agonists of human TRH receptor | P34981 | TRHR cells, calcium flux fluo-8, FDSS agonist mode | activation, % at 2 µM | 360,000 tested, 0.18% active | AID 493084; further: 0% is about no effect
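TRHR-expressing cells loaded with fluo-8 calcium dye; 23 nL library compound pin-transferred, kinetic FDSS fluorescence (Ex 480/Em 530) recorded about 180 s for agonist-induced calcium release, before a 10 nM TRH EC20 addition for potentiator mode.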
D1 PAM – human D1 dopamine receptor positive modulation | P21728 | HEK293 TREx D1 cells, calcium flux, dopamine EC20 potentiation | potentiation, % at 10 µM | 360,000 tested, 0.036% active | AID 504651; in the data active means potentiation above about 30%; further: 0% is about no effect
* marks the source's active call; other numbers are inactive results. Unless noted, no stated cut-off is given here; in the data, active means activation above about 30%; inactive means the rest.

For CCc1ccc(CNC(=O)C2CCCN(c3nn4cc(-c5ccc(F)cc5)nc4s3)C2)cc1 (configuration not stated) the results were D1 ag 0, TRHR enhancer 3, D1 antag 7, TRHR ag 1 and D1 PAM -1.
Cc1cc(C)c(C(=O)COC(=O)CCn2c(C)csc2=O)cc1C was read as D1 ag 11, TRHR enhancer 13, D1 antag -3, TRHR ag -1 and D1 PAM 2.
For CCOC(=O)c1cnc2c(C)cc(Cl)cc2c1NCCCN1CCOCC1 the results were D1 ag 4, TRHR enhancer 3, D1 antag -35*, TRHR ag 0 and D1 PAM 5.
`Cc1cc(C)c(Nc2cc(S(=O)(=O)O)c(N)c3c2C(=O)c2ccccc2C3=O)c(C)c1` gave D1 ag 40*, TRHR enhancer 3, D1 antag -15, TRHR ag 0 and D1 PAM -2.
For Cc1[nH]nc(Nc2ccc(Br)cc2)c1[N+](=O)[O-] the results were D1 ag 10, TRHR enhancer -8, D1 antag -36*, TRHR ag 0 and D1 PAM -10.
For CCOc1ccc(NC(=O)CSc2nnc(CNC(=O)C34CC5CC(CC(C5)C3)C4)n2CC)cc1 the results were D1 ag 1, TRHR enhancer 12, D1 antag 13, TRHR ag -1 and D1 PAM -3.
CCOc1cccc2sc(N(CCCN(C)C)C(=O)c3ccc(S(=O)(=O)N(C)Cc4ccccc4)cc3)nc12 was read as D1 ag 42*, TRHR enhancer 1, D1 antag -48*, TRHR ag 1 and D1 PAM 4.
Screening CN1CCN(S(=O)(=O)c2cccc(C(=O)Nc3nc(-c4ccccc4)cs3)c2)CC1 returned D1 ag 15, TRHR enhancer 9, D1 antag -32*, TRHR ag -1 and D1 PAM -5.
CCCn1nnnc1SCC(=O)NC1CCCC1 was read as D1 ag 2, TRHR enhancer 1, D1 antag 4, TRHR ag 0 and D1 PAM 3.
Cc1ccc(CSc2nc3cccnc3n2Cc2ccc(C(=O)NCc3ccco3)cc2)cc1 was read as D1 ag -1, TRHR enhancer -5, D1 antag 11, TRHR ag 0 and D1 PAM 3.
Screening CCOC(=O)C1(CCc2ccccc2)CCN(Cc2ccc(O)cc2)CC1 returned D1 ag 18, TRHR enhancer 2, D1 antag -86*, TRHR ag 0 and D1 PAM -6.
For Cc1cc2nc(CSc3ccccc3)cc(=O)n2[nH]1 the results were D1 ag 2, TRHR enhancer -5, D1 antag -33*, TRHR ag 0 and D1 PAM 2.
`CC(=O)N1c2ccccc2CC1C(=O)N1CCN(c2ccccc2F)CC1` (configuration not stated) gave D1 ag 0, TRHR enhancer 3, D1 antag 16, TRHR ag 0 and D1 PAM 0.
O=C(NCc1nc(-c2ccc(C(F)(F)F)cc2)no1)c1cccs1 was read as D1 ag 4, TRHR enhancer 2, D1 antag -34*, TRHR ag 0 and D1 PAM 2.
For Cc1ccccc1COC(=O)CCCC1=NS(=O)(=O)c2ccccc2N1 the results were D1 ag 31*, TRHR enhancer -5, D1 antag -1, TRHR ag 2 and D1 PAM -3.
For COC(=O)c1scc(S(=O)(=O)C(C)(C)C)c1N the results were D1 ag 4, TRHR enhancer 2, D1 antag -37*, TRHR ag 0 and D1 PAM -1.
Cc1ccc(C(C)C)c(OC/C(O)=C(\C#N)c2nc3ccccc3[nH]2)c1 was read as D1 ag 2, TRHR enhancer 1, D1 antag -32*, TRHR ag 0 and D1 PAM -4.
Screening CC(C)c1ccc2nc3sc(C(=O)N4CCc5ccccc5C4)c(N)c3cc2c1 returned D1 ag 31*, TRHR enhancer -2, D1 antag 1, TRHR ag 8 and D1 PAM 0.
`Cc1ccc(-c2c(C(=O)N/N=C/c3ccoc3)nnn2-c2nonc2N)cc1` gave D1 ag 44*, TRHR enhancer 14, D1 antag 58, TRHR ag 10 and D1 PAM 1.
`O=C(Nc1ncccc1Cl)C1COc2ccccc2O1` (configuration not stated) gave D1 ag 47*, TRHR enhancer -4, D1 antag 9, TRHR ag 0 and D1 PAM -7.
For COC(=O)c1ccc(C(=O)NN)cc1 the results were D1 ag 1, TRHR enhancer 14, D1 antag -6, TRHR ag 0 and D1 PAM -3.
Screening CCOc1ccc2nc(N3CCC(C(=O)NC4CCCCC4)CC3)sc2c1 returned D1 ag 9, TRHR enhancer 0, D1 antag -3, TRHR ag 0 and D1 PAM 0.
`O=C(NNC(=S)NC1CCCCC1)c1sc2ccccc2c1Cl` gave D1 ag 3, TRHR enhancer 1, D1 antag 2, TRHR ag 1 and D1 PAM -10.
For COc1ccccc1C(=O)NC(=O)COC(=O)Cn1cnc2c1c(=O)n(C)c(=O)n2C the results were D1 ag 2, TRHR enhancer -16, D1 antag 20, TRHR ag 0 and D1 PAM -8.
Screening Cc1csc(SCCn2c(N3CCN(c4ccccc4)CC3)nc3c2c(=O)[nH]c(=O)n3C)n1 returned D1 ag -1, TRHR enhancer 5, D1 antag -64*, TRHR ag -1 and D1 PAM 0.
For CN(CC(=O)Nc1ccccc1Cl)CC(=O)Nc1sc2c(c1C(N)=O)CCC2 the results were D1 ag 0, TRHR enhancer -2, D1 antag -6, TRHR ag 0 and D1 PAM -1.
Cc1ccccc1OCC(=O)OCC(=O)Nc1cc(S(C)(=O)=O)ccc1Cl was read as D1 ag 9, TRHR enhancer 37*, D1 antag 14, TRHR ag 0 and D1 PAM -3.
`COc1cccc(N(CC(=O)Nc2cccc(C(C)=O)c2)S(C)(=O)=O)c1` gave D1 ag 5, TRHR enhancer 1, D1 antag -6, TRHR ag 0 and D1 PAM -4.

Source: PubChem BioAssay
